This is an account of results in PubChem BioAssay AID808 (Columbia University Molecular Screening Center, 2007).

Out of some 93,000 compounds screened, about 180 (0.19%) were called active.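 Rule for the calls: active = activation above the screen mean plus 3 SD, with well images confirming the hit on visual review (cut at about 28% in these data, passing the limit was not always enough); inconclusive = activation above that limit but images do not confirm it; inactive = activation not above that limit.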 Only a selection was taken, and actives are over-represented in it overall.

The nature of the test: potentiators of TNFa-induced VCAM1 expression, primary screen, imaging, HUVEC, TNFa stimulus, immunofluorescence (AID 808).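 Note: signal is the number of cytoplasmic VCAM-1 stained grains per positive cell.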 The note with it: HUVEC TNFa-stimulated VCAM-1 immunofluorescence, high-content imaging; at 2 µM; hits give high values; scaled per plate to unstimulated/TNFa-only wells.
Consider `CCc1ccc2oc(=O)cc(CN3CCCCC3C)c2c1` (stereo not drawn), for which the activation is -6.7% (inactive).
To `CCOC(=O)N1CCN(C(c2cccnc2)c2ccc3cccnc3c2O)CC1` (stereo not drawn) belongs -10% (inactive).
The value for `CSc1nc2ccccc2cc1/C=C(\C#N)c1ccc(Cl)cc1Cl` was -3.2% (inactive); that for `C=C(C)CNC(=S)/N=c1\scc(C)n1CC` was -4.4% (inactive); that for `C=CCn1c(N)c(C(=O)OCC(C)C)c2nc3ccccc3nc21` was -94.4% (inactive).
The value for `CC(C)C(=O)N1CCN(c2nc(-c3ccccc3)c3c(c2C#N)CC(C)(C)OC3)CC1` was -36.7% (inactive); that for `c1ccc(-c2cn3cccnc3n2)cc1` was -0.6% (inactive); that for `Cc1noc(C)c1CSCC(=O)Nc1nc2ccc(Oc3ccccc3)cc2s1` was -4.3% (inactive).
Turning to `O=C(c1ccco1)N1CCN(CC(=O)N(C2CCCCC2)C2CCS(=O)(=O)C2)CC1` (stereo not drawn), the activation is -39.3% (inactive).
`CCCCN=C1N/C(=C\c2ccco2)C(=O)N1c1ccccc1`: the activation was -7.6% (inactive).
Regarding `Cc1ccc(-c2csc(NC(=O)c3cccs3)n2)cc1`, the activation was 5.6% (inactive).
To `O=C(Cc1ccc(-n2c(=O)[nH]c3ccccc3c2=O)cc1)N1CCN(c2cccc(Cl)c2)CC1` belongs -1.2% (inactive); to `COc1cc(OC)c(C(=O)NC2CCCCCC2)cc1OC`, -3.2% (inactive).
`COCCOC(=O)C1=C(C)N=c2s/c(=C\c3cccs3)c(=O)n2C1c1cccs1` (stereo not drawn): the activation was -3.2% (inactive).
For the compound `Cc1ccc(-n2nc3ccc(NC(=O)/C=C/c4ccco4)cc3n2)cc1C`, the activation was -46.8% (inactive).
To `CC(c1ccccn1)N(CCN(C)C)C(=S)Nc1ccccc1F` (stereo not drawn) belongs 1.7% (inactive).
In the case of `CSCCC(C(=O)NC1=NCCS1)N1C(=O)c2ccccc2C1=O` (stereo not drawn), the activation is 5.7% (inactive).
The value for `C/C(=C\C(=O)c1ccccc1)Nc1cccc(O)c1` was 2.2% (inactive); that for `O=C(NCc1ccco1)c1sc2cccc(F)c2c1Cl` was 0.7% (inactive).
As to `Cn1cnc([N+](=O)[O-])c1Nc1ccccc1O`, the activation was 17.4% (inactive).
In the case of `O=C(O)c1ccc(COc2c(F)c(F)cc(F)c2F)o1`, the activation is 1.5% (inactive).
Take `Cc1cc(=O)oc2cc(OCC3CC(c4ccccc4Cl)=NO3)ccc12` (stereo not drawn): the activation was -59.7% (inactive).
With `NNC(=O)C1CCCn2c1nc1sc3c(c1c2=O)CCCC3` (stereo not drawn), the activation was -4.7% (inactive).
The value for `COc1ccc(-n2nnnc2SCC(=O)c2ccc(OC)c(OC)c2)cc1` was -6.6% (inactive).
`CCOc1ccc(NC(=O)CCC(=O)n2nc(C)cc2C)cc1`: the activation is -6.7% (inactive).
With `CCCNC(=O)Nc1ccccc1C(=O)Nc1ccc(OC)cc1`, the activation was -2.4% (inactive).
The value for `CCC(=O)c1ccc(OCC(O)CN2CCN(c3cccc(C(F)(F)F)c3)CC2)cc1` (stereo not drawn) was 4.1% (inactive).
Regarding `CC(N)C12CC3CC(CC(O)(C3)C1)C2` (stereo not drawn), the activation was 1% (inactive).
To `c1ccc(CSc2nnc(-c3ccco3)n2Cc2ccccc2)cc1` belongs 1.1% (inactive); to `O=C(Nc1ccc(Sc2ccc(Br)cc2)cc1)c1ccco1`, -2.8% (inactive); to `NS(=O)(=O)c1cccnc1Nc1cccc(Cl)c1`, 4.4% (inactive).
The value for `O=C(Nc1ccncc1)c1c(F)cccc1F` was 76.2% (active); that for `Cc1ccc(S(=O)(=O)N2CCCC2C(=O)NCc2ccco2)cc1` (stereo not drawn) was 6.4% (inactive); that for `Cc1cccc(OCCCC(=O)Nc2ccc(S(=O)(=O)N3CCCC3)cc2)c1` was -20.4% (inactive).
To `Oc1ccc2nc(Cc3ccccc3)[nH]c2c1` belongs 5.6% (inactive); to `Cn1c(C(=O)OC(C(=O)NC2CCCCC2)c2ccccn2)cc2sccc21` (stereo not drawn), 7.6% (inactive).
Consider `O=C(Nc1ncc2c(n1)CC(c1ccco1)CC2=O)c1ccc(Cl)cc1` (stereo not drawn), for which the activation was -91.4% (inactive).
To `C=CCn1c(COc2ccccc2F)nnc1SCC(=O)N1CC(=O)Nc2ccccc21` belongs -4.4% (inactive).
For the compound `COc1ccc(-c2cc(C(F)(F)F)nc(SCCC(=O)NCc3ccco3)n2)cc1`, the activation is -32.5% (inactive).
With `CC1(C)C/C(=C(/C#N)C(N)=O)CCO1`, the activation was 3.2% (inactive).
The value for `CSc1ccc(Cl)c(C(=O)OCC(=O)N2CC(C)OC(C)C2)c1` (stereo not drawn) was 4.1% (inactive).
To `CCOC(=O)c1sc(NC(=S)n2cc(C)cn2)c(C(=O)OCC)c1C` belongs -0.6% (inactive); to `Cc1ccc(C)c(NC2=NCC(=O)N2c2ccc3c(c2)OCCO3)c1`, 21.9% (inactive).
The value for `O=C1c2ccccc2C2=Nc3ccccc3SC(c3ccccc3F)C12` (stereo not drawn) was -0.2% (inactive); that for `CCC(=O)NCCc1nc2ccccc2n1CC` was -6.7% (inactive).
Take `CCCN1C(=O)C(NC(C)=O)c2cc(OC)ccc21` (stereo not drawn): the activation was -5.9% (inactive).
The value for `COc1ccc(Nc2cc(=O)oc3ccccc23)cc1` was -88.9% (inactive); that for `CC(C)OC(=O)c1cc(NC(=O)C2C3CCC(O3)C2C(=O)O)cc(C(=O)OC(C)C)c1` (stereo not drawn) was 15.7% (inactive).
Turning to `CCOc1cc(-c2cc(-c3ccc(OC)cc3)nc(N)c2C#N)ccc1O`, the activation was 32.6% (active).
Take `CC(=O)c1cccc(S(=O)(=O)N2CCC(n3nnc4cc(F)ccc43)CC2)c1`: the activation is -54.7% (inactive).
To `CCOC(=O)N1CCN(C(=O)c2cc3c(ccc4ccccc43)oc2=O)CC1` belongs -5.2% (inactive); to `Cc1ccc(N2C(=O)c3ccccc3C2(O)c2ncc[nH]2)cc1` (stereo not drawn), -0.7% (inactive).
The value for `C=CCn1c2ccccc2c2nnc(SC(CC)C(=O)Nc3nc(C)c(C(=O)OCC)s3)nc21` (stereo not drawn) was 10% (inactive).
To `O=C(Nc1ccc(F)cc1)c1cccnc1N1CCOCC1` belongs -3.5% (inactive).
`O=[N+]([O-])c1ccccc1/C=N/n1c(COc2ccccc2)n[nH]c1=S`: the activation is -14.7% (inactive).
To `CCOCc1nnc(NC(=O)CSc2ccc(C)cc2)s1` belongs 5.6% (inactive).
To `COc1ccc(/C=N/Nc2nc3ccccc3o2)cc1OC` belongs 32.9% (active).
The value for `Cc1ccc2c(c1)sc1ncc(NC(=O)c3ccccc3)c(=O)n12` was -3.1% (inactive); that for `CN(C)CCCn1c(N)c(C#N)c2nc(C#N)c(C#N)nc21` was -7.9% (inactive).
Consider `CC(=O)Nc1ccc(S(=O)(=O)NCCc2ccccc2)cc1`, for which the activation was -7.2% (inactive).
For `CCC(=O)Nc1cccc(NC(=O)c2cccnc2)c1`, the activation was -7.7% (inactive).
Take `Cc1ccc(OCC(=O)Nc2cccc3c2CCCC3)cc1C`: the activation is -1.7% (inactive).
The value for `Cc1cccc(C(=O)NCCCN2CCCC2=O)c1` was 26% (inactive).
